Screening data deposited in PubChem by several laboratories.
dFosB act-1 = activators of delta FosB homodimer, primary screen, biochemical, fluorescence polarization, TAMRA-CDK5 oligo, single point; AID 493131, 2011; actives 0.99% (n = 340,000); purified delta FosB; percent of positive-control signal above neutral wells; activation, % at 25 µM;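 active = mean activation above about 17%, with every replicate also reaching it, limit read from the data, passing the limit was not always enough; inconclusive = only one of the two conditions met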
Target sequence (P13346 whole entry, looked up): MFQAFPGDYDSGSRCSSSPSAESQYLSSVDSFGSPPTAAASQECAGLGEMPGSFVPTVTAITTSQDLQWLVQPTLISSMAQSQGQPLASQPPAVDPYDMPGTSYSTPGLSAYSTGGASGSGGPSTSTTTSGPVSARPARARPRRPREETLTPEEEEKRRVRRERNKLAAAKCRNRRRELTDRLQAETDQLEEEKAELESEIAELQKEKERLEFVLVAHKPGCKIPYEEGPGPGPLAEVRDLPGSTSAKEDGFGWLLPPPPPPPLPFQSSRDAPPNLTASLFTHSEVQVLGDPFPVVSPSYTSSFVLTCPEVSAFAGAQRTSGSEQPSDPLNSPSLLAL
EBNA-1 inhibitor = EBNA-1 DNA-binding inhibitors, primary screen, biochemical, fluorescence polarization; inhibition, % at 14.8 µM; actives 0.34% (n = 300,000); AID 1950, 2009; in the data active = inhibition above about 28%
TPT1 inh = Candida albicans TPT1 enzyme inhibitors, primary screen, biochemical, fluorescence polarization | tRNA 2'-phosphotransferase TPT1 (Candida albicans SC5314) | recombinant caTPT1, FP RNA substrate dephosphorylation | inhibition, % at 5 µM | actives 0.81% (n = 300,000) | AID 1962, 2009;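 active = inhibition above the mean of all tested compounds plus 3 SD, set per screening campaign, cut at about 24% in these data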;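 note: plate controls were DMSO alone for no effect and ferristatin control at 100 nM for full effect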
ZTA DNA inh = counter-screen for EBNA-1 inhibitors: inhibitors of Epstein-Barr virus ZTA | ZTA-DNA binding, fluorescence polarization | inhibition, % at 11 µM | actives 0.15% (n = 320,000) | AID 2234; in the data active = inhibition above about 33%
Target sequence (P03206 whole entry, looked up): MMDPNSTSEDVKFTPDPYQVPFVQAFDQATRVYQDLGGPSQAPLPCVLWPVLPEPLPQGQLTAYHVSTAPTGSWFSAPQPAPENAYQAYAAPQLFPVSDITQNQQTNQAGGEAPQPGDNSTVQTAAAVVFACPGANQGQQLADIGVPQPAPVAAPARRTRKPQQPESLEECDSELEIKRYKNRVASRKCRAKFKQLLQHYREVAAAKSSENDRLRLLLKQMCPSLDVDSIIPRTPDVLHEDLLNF
NR3A LBD binder = binders of NR3A ligand-binding domain, primary screen, biophysical, differential scanning fluorimetry, uHTS; NR3A LBD differential scanning fluorimetry, Tm shift; 0% = protein alone, 100% = glycine-bound protein; Tm shift relative to glycine control, % at 25 µM; AID 1259313, 2017; actives 2.5% (n = 340,000);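 active = melting temperature shift of at least 10% of the positive control shift, at one fixed dose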
Rpn11 block = Rpn11 (PSMD14) deubiquitinase inhibitors, primary screen, biochemical, fluorescence polarization, uHTS. actives 0.59% (n = 360,000). AID 588493, 2011. inhibition, % at 20 µM. human 26S proteasome, Ub4-pepOG fluorescence polarization; 20S core pre-blocked with epoxomicin. 26S proteasome non-ATPase regulatory subunit 14 (Homo sapiens), O00487;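 active = inhibition at 20 µM, scaled to each plate's controls, above about 33%, limit read from the data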
dFosB act-2 = activators of mouse delta FosB DNA binding, confirmation, biochemical, fluorescence polarization, TAMRA-CDK5 oligo, cherry-picked samples; 2,400 tested, under 10 active; purified delta FosB; normalised: neutral wells 0, positive control 100; shares compounds with dFosB act-1; activation, % at 24.9 µM;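 active = highest replicate activation at or above 34% and every replicate reaching that threshold; inconclusive = meets only one of the two criteria; inactive = meets neither criterion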;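 note: higher polarization means more probe DNA bound by delta FosB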
* marks the source's active call; other numbers are inactive results. Only some compounds are listed: those with a hit (about 4.5% of all), similar ones and a draw of the others.

`CCNc1nc(Cl)nc(-c2cn(-c3ccccc3)c3ccccc23)n1` gave dFosB act-1 22*, EBNA-1 inhibitor -3, TPT1 inh -3, ZTA DNA inh 4, NR3A LBD binder 12*, Rpn11 block 2 and dFosB act-2 3.
Screening O=C(NCCc1nc2ccccc2[nH]1)/C(=C/c1ccc2c(c1)OCO2)NC(=O)c1ccc(Cl)cc1Cl returned dFosB act-1 20*, EBNA-1 inhibitor 5, TPT1 inh -4, ZTA DNA inh 13, NR3A LBD binder 1, Rpn11 block 0 and dFosB act-2 1.
COc1ccc(CNC(=O)C/C(C)=N/NC(=O)COc2ccccc2)cc1 was read as dFosB act-1 -1, EBNA-1 inhibitor 5, TPT1 inh 0, ZTA DNA inh 1, NR3A LBD binder 0 and Rpn11 block -3.
Screening Cc1ccc(CSC(Nc2ccc(F)cc2)=C(C#N)C#N)cc1 returned dFosB act-1 -4, EBNA-1 inhibitor -3, TPT1 inh 1, ZTA DNA inh 9, NR3A LBD binder 10 and Rpn11 block 0.
`Cc1ccc(N=Nc2c(N)n[nH]c2N)cc1` gave dFosB act-1 0, EBNA-1 inhibitor 5, TPT1 inh 0, ZTA DNA inh -3, NR3A LBD binder -2 and Rpn11 block -4.
For COC(=O)c1ccc(Nc2ncnc3c2cnn3-c2cccc(C)c2)cc1 the results were dFosB act-1 45*, EBNA-1 inhibitor -1, TPT1 inh -1, ZTA DNA inh 9, NR3A LBD binder -2, Rpn11 block -2 and dFosB act-2 -2.
`CCC(C)[C@H](NC(=O)N1CCn2c1nc1ccccc12)C(=O)NCc1ccccc1` (stereo partly specified) gave dFosB act-1 -17, EBNA-1 inhibitor -3, TPT1 inh -3, ZTA DNA inh -20, NR3A LBD binder -3 and Rpn11 block 2.
`O=C(c1ccc(NC(=S)NCc2ccc(Cl)cc2)cc1)N1CCCCC1` gave dFosB act-1 30*, EBNA-1 inhibitor -2, TPT1 inh 1, ZTA DNA inh 15, NR3A LBD binder -4, Rpn11 block 1 and dFosB act-2 1.
Screening Cn1cnnc1SC(C(=O)Nc1cc(Cl)cc(Cl)c1)c1ccccc1 (stereo unspecified) returned dFosB act-1 20*, EBNA-1 inhibitor -8, TPT1 inh 2, ZTA DNA inh -7, NR3A LBD binder -11, Rpn11 block 3 and dFosB act-2 12.
For O=C(CCCN1C(=O)/C(=C\c2ccccc2)SC1=S)N1CCOCC1 the results were dFosB act-1 -1, NR3A LBD binder 4 and Rpn11 block -5.
`CN(c1ccccc1)c1nc(N)c([N+](=O)[O-])c(Nc2ccccc2)n1` gave dFosB act-1 -4, EBNA-1 inhibitor 10, TPT1 inh -5, ZTA DNA inh 3, NR3A LBD binder -4 and Rpn11 block 1.
`O=C(COc1ccc(Br)cc1)Nc1ccccc1C(=O)NC1CC1` gave dFosB act-1 29*, EBNA-1 inhibitor 4, TPT1 inh 2, ZTA DNA inh -3, NR3A LBD binder 0, Rpn11 block 1 and dFosB act-2 5.
Screening COc1ccc(-c2csc3nc(-c4ccccc4OC)oc(=O)c23)cc1 returned dFosB act-1 -2, EBNA-1 inhibitor -4, TPT1 inh 0, ZTA DNA inh -9, NR3A LBD binder -1 and Rpn11 block -7.
`COc1ccccc1CNC(=O)Cc1csc(NC(=O)Nc2ccccc2OC)n1` gave dFosB act-1 0, EBNA-1 inhibitor -6, TPT1 inh -4, ZTA DNA inh -11, NR3A LBD binder -9 and Rpn11 block 7.
O=C(NC(=S)Nc1ccc(NC(=O)c2ccco2)cc1)c1ccccc1 was read as dFosB act-1 8, EBNA-1 inhibitor 13, TPT1 inh 1, ZTA DNA inh 4, NR3A LBD binder 2 and Rpn11 block -3.
Screening CCCc1cc(=O)oc2c(C)c(OC3CCCCC3=O)ccc12 (stereo unspecified) returned dFosB act-1 -1, NR3A LBD binder 0 and Rpn11 block -8.
For CC(=O)c1cccc(NC(=O)Cn2c(=O)oc3cc(S(=O)(=O)N4CCCC4)ccc32)c1 the results were dFosB act-1 33*, EBNA-1 inhibitor -7, TPT1 inh 2, ZTA DNA inh 10, NR3A LBD binder 2, Rpn11 block 3 and dFosB act-2 0.
Screening CN(C(=O)COC(=O)c1c2c(nc3ccccc13)/C(=C/c1cccc([N+](=O)[O-])c1)CCC2)C1CCS(=O)(=O)C1 (stereo unspecified) returned dFosB act-1 17*, EBNA-1 inhibitor -2, TPT1 inh -1, ZTA DNA inh -7, NR3A LBD binder 3, Rpn11 block 2 and dFosB act-2 -2.
CS(=O)(=O)c1ccc2nc(NC(=O)c3cccc([N+](=O)[O-])c3)sc2c1 was read as dFosB act-1 1, EBNA-1 inhibitor -1, TPT1 inh 1, ZTA DNA inh 0, NR3A LBD binder 7 and Rpn11 block 7.
COc1cc(S(=O)(=O)N(Cc2cccnc2)Cc2cccc(OC)c2OC)ccc1-n1cnnn1 was read as dFosB act-1 -11, EBNA-1 inhibitor 0, TPT1 inh -6, ZTA DNA inh 17, NR3A LBD binder -2 and Rpn11 block 2.
Screening COc1cccc(-c2ccc(NC(=O)C3CCCN(CCCn4nc(C)cc4C)C3)cc2)c1 (stereo unspecified) returned dFosB act-1 27*, EBNA-1 inhibitor -12, TPT1 inh -2, ZTA DNA inh 15, NR3A LBD binder -2, Rpn11 block 8 and dFosB act-2 6.
CCCCn1c(N)c(N(CCC(C)C)C(=O)c2cccc(N3C(=O)c4ccccc4C3=O)c2)c(=O)[nH]c1=O was read as dFosB act-1 22*, EBNA-1 inhibitor -2, TPT1 inh -6, ZTA DNA inh 9, NR3A LBD binder 1, Rpn11 block 1 and dFosB act-2 -1.
CCOc1ccc(-n2nc3ccc(NC(=O)c4ccc5c(c4)OCCO5)cc3n2)cc1 was read as dFosB act-1 99*, EBNA-1 inhibitor 9, TPT1 inh -2, ZTA DNA inh -10, NR3A LBD binder 19*, Rpn11 block -6 and dFosB act-2 -10.
